# Bioassay records as filed in PubChem BioAssay.
# CSC inhib = cancer stem cell inhibition; actives 1.1% (n = 300,000); inhibition, % at 7.5 µM; cancer stem cell-like cells viability, luminescence; in the data active = inhibition above about 75%; inconclusive = no clear call, values can overlap the other calls; tested in HMLE shEcad cells
# PP1 counter = counter-screen for PP5 inhibitors: inhibitors of human PP1-alpha; purified PP1alpha, OMFP fluorescence; inhibition, % at 6.7 µM; actives 0.9% (n = 320,000); AID 2235;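 active = inhibition above the mean inhibition of all tested compounds plus 3 SD, computed separately for each screening campaign, cut at about 15% in these data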
# Target sequence (P62136 whole entry, looked up): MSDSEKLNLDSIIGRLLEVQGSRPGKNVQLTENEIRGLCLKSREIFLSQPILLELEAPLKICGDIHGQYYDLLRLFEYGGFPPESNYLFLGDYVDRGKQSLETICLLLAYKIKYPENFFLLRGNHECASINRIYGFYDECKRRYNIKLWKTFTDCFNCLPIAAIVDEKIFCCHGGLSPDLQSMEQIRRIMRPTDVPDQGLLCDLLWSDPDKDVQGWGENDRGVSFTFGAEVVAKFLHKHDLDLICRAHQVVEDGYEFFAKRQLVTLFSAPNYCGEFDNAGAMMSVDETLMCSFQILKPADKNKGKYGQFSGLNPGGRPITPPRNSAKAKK
# ALR H2O2 inh = human ALR oxidase inhibition via reduced H2O2. P55789. purified ALR, DTT oxidation, H2O2 HRP-luminol luminescence. inhibition, % (test concentration not listed). actives 3.8% (n = 290,000). AID 485317;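 active = mean replicate inhibition above about 79%, with every replicate also reaching it, limit read from the data; inconclusive = only one of the two criteria met; inactive = mean below limit and not every replicate reaching it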
# Target sequence (P55789 whole entry, looked up): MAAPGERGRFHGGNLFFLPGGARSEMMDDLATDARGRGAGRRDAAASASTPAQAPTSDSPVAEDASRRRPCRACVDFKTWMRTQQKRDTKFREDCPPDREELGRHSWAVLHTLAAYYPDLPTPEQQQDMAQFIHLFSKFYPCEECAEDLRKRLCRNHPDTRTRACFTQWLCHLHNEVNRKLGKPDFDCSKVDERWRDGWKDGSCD
# Calb FLC = affects C. albicans growth with fluconazole | C. albicans CaCi-2 (fluconazole-resistant clinical isolate) + fluconazole, Alamar Blue growth, 48 h | growth inhibition, % (concentration not given with the values) | actives 0.57% (n = 300,000) | AID 1979;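 active = growth inhibition above about 58% in most replicates, limit read from the data, passing the limit was not always enough; inconclusive = exactly half the replicates above a set limit; inactive = most replicates below a set limit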;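 also: all wells also contain fluconazole at 8 µg/ml as a sub-toxic cotreatment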
# PP5 inh = PP5 (human) phosphatase inhibition | P53041 | purified PP5c, OMFP substrate fluorescence | inhibition, % at 6.7 µM | actives 0.18% (n = 320,000) | AID 1987;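 active = inhibition above the campaign's mean inhibition across all tested compounds plus 3 SD, cut at about 9.5% in these data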
# A number is an active result; – = inactive; ? = inconclusive; · = not tested or not shown. This is a sample that favours compounds with a hit; in the whole collection about 5.4% have one here.
SMILES,CSC inhib,PP1 counter,ALR H2O2 inh,Calb FLC,PP5 inh
C=CCn1c(SCC(=O)c2ccc(O)c(O)c2)nnc1-c1cccc(C)c1,–,–,–,·,–
Cc1ccc(C(=O)N/N=C/c2c(O)ccc3ccccc23)cn1,81,–,–,89,–
CCN1CCN(c2ccc(N=Cc3ccccc3O)cc2)CC1,–,–,97.6,–,–
O=C(COC(=O)c1ccc[nH]c1=O)NC1CCCCCCC1,·,–,·,–,–
CC(=O)NCc1ccc(C(=O)CCl)cc1,–,–,–,–,–
CC1CC(C)CN(C(=O)COC(=O)CCC(=O)c2cccs2)C1 (stereo not drawn),–,·,·,·,·
COCCC(=O)N1CCCC(N2CCN(c3ccc(F)cc3)CC2)C1 (stereo not drawn),–,–,·,–,–
CCCCc1c(C)nc2ccc(C(=O)OCC)cc2c1Cl,–,–,97,–,–
COc1ccccc1N1C(=O)CC(Sc2nc(C)cc(C)n2)C1=O (stereo not drawn),–,–,–,–,–
COc1cc(/C=C\C(=O)Nc2cc(=O)n(C)c(=O)n2C)cc(OC)c1OC,–,–,–,–,–
O=C(NCCCN1CCOCC1)c1ccc2c(c1)N(Cc1ccc(F)cc1)CCS2,–,–,98.9,–,–
O=C(CCc1ccccc1)N/N=C/c1cccc(O)c1,–,–,–,–,–
Oc1cccc(/C=N/NC(=S)NCCN2CCOCC2)c1O,–,–,100,–,–
CCN(CC)c1ccc(/C=N/NC(=O)Cc2cccs2)c(O)c1,–,16,·,–,–
Nc1c(C(=O)Nc2ccccc2)c2nc3ccccc3nc2n1CCCN1CCOCC1,97.9,–,–,–,–
C/C(=N\NC(=O)CCC(=O)Nc1ccc(C)c(C)c1)C1CC1,–,·,–,123.5,·
C=CCOc1ccc(C=NNc2ccc(S(=O)(=O)Nc3ccccc3C(=O)O)cc2[N+](=O)[O-])cc1OC,–,·,90,·,·
CC(=O)N1CCN(c2ccc(NC(=O)c3ccc4ccccc4c3)cc2)CC1,·,–,–,–,–
CC(C)(C)C(=O)CSc1ncnc2sc3c(c12)CCC3,–,–,–,?,–
O=C(NC1CCCC1)C1CCCN(S(=O)(=O)c2cnc[nH]2)C1 (stereo not drawn),–,–,96,–,–
CC(C)Oc1ccc(CSC(=N)N)cc1,–,–,98,–,–
C/C(=N\Nc1ccc2nncn2n1)c1ccccn1,98,–,–,–,–
Cc1nc2ccc(NC(=O)COc3ccccc3)cc2s1,·,·,·,108,·
COc1cc(NC(=O)CCN2CCN(c3ccccc3F)CC2)cc(OC)c1,–,–,–,–,–
CC(=O)c1cccc(NC(=O)CSc2nc(=O)n(Cc3ccccn3)c3c2CCC3)c1,–,–,99,–,–
SMILES,CSC inhib,PP1 counter,ALR H2O2 inh,Calb FLC,PP5 inh
Cc1nnc(SCC(=O)Nc2nc(-c3ccc(F)cc3)cs2)[nH]c1=O,–,–,98.9,–,–
COC(=O)[C@@H]1C[C@]2(OC(=O)c3ccccc3)C=CC(=O)C[C@@H]2N1C(=O)OCc1ccccc1,76,–,–,–,–
O=C(COC(=O)c1ccc([N+](=O)[O-])s1)NCc1ccc(F)cc1,–,–,–,–,–
CCc1ccc(NSc2ccccc2[N+](=O)[O-])cc1,–,–,–,–,–
O=C(N/N=C/C1=C(N2CCOCC2)C(=C\c2ccccc2)/CC1)Nc1ccccc1,–,–,–,–,–
CC1C(=O)C(C)C(c2ccc(Br)cc2)NC1c1ccc(Br)cc1 (stereo not drawn),–,–,–,–,–
O=c1[nH]c(=O)c2nnc(N/N=C\c3ccc(O)cc3)nc2[nH]1,–,–,99.2,·,–
CN(C)c1ccc(CNC2CC(C)(C)NC(C)(C)C2)cc1,–,–,–,–,–
CCN(CC)C(=O)[C@H]1CC(CC(=O)NCCC2=CCCCC2)C(=O)N2CCc3c([nH]c4ccccc34)[C@]12C (stereo partly drawn),–,·,–,·,·
CCOC(=O)Nc1ccc(NC(=O)c2c(OC)cccc2OC)cc1,–,–,–,–,–
Cc1cc2ncn(C(=O)N3CCCCC3)c2cc1C,–,–,–,–,–
O=[N+]([O-])c1ccc(S(=O)(=O)NCCS(=O)(=O)N2CCN(c3ccccc3)CC2)cc1,–,–,–,–,–
COc1cc(/C=N/N(C)c2ccccc2)cc(Cl)c1O,–,–,99,–,–
COc1ccc(NC2CCCN(C(=O)CCc3cccc(Cl)c3)C2)cc1 (stereo not drawn),–,–,·,–,–
COc1ccc(C2C(C(=O)c3cccs3)=C(O)C(=O)N2c2nncs2)cc1 (stereo not drawn),–,–,–,116,–
CCc1nnc(N/N=C/c2cc(Br)c(O)cc2O)n1N,–,–,83,–,–
Cc1ccccc1Cn1cc(NC(=O)c2noc(C(C)C)c2[N+](=O)[O-])cn1,–,–,–,–,–
CSC1=NSC2=NC(=O)/C(=C/c3coc4ccccc4c3=O)C(=N)N12,–,–,98.3,·,–
COc1cccc(C(=O)Nc2nnc(SCC(=O)Nc3ccc(NC(C)=O)cc3)s2)c1,–,–,–,–,–
COc1cc(/C=N/NC(=O)CCn2cnc(-c3ccccc3)c2-c2ccccc2)ccc1O,–,–,–,–,–
COc1ccc(/C=C/C(=O)c2ccccc2)c(OC)c1,–,–,–,–,–
O=C(N/N=C\c1cccc(F)c1)c1ccc(Cn2cc(Br)c([N+](=O)[O-])n2)o1,–,–,–,–,–
Cc1nn(C)c(C(=O)Nc2cccc(Nc3ccccc3)c2)c1[N+](=O)[O-],–,–,98,–,–
Cc1ccc(C)c(Cc2c(C)nc3c(C(=O)NCc4ccc5c(c4)OCO5)cnn3c2C)c1,78,–,–,–,–
Cc1cc(C(=O)Nc2nnc(C3CCCCC3)s2)no1,–,–,86,–,–
SMILES,CSC inhib,PP1 counter,ALR H2O2 inh,Calb FLC,PP5 inh
O=C(NCCc1c[nH]c2ccccc12)C(=O)c1c[nH]c2ccccc12,112,–,–,–,–
O=S(=O)(c1ccc(Cl)cc1)N1CCC2(CC1)OCCN2S(=O)(=O)c1cccs1,·,·,·,–,·
CC(C)(C)C(=O)Nc1ccc(C(=O)N/N=C/c2ccccc2OC(=O)c2ccccc2)cc1,–,–,–,–,–
CC(=O)Nc1ccc(NC(=O)c2nc(S(=O)(=O)Cc3cccc(C)c3)ncc2Cl)cc1,91.4,–,–,–,–
COc1ccccc1-c1c(-c2ccc(O)cc2O)n[nH]c1C(F)(F)F,–,–,97,–,–
COc1ccc(C(=O)NCC2(c3ccccc3)CCCC2)c(OC)c1,83.4,–,–,–,–
Cc1nn(C)c(N)c1[N+](=O)[O-],–,–,–,–,–
Cc1cccc(N2CCN(C(=O)CCCCCn3c(=S)[nH]c4ccc(N5CCOCC5)cc4c3=O)CC2)c1C,–,–,–,–,–
O=C1c2ccccc2C(O)(c2ccccc2)N1C1CC1 (stereo not drawn),–,–,–,–,–
Cc1cc(Br)ccc1OCC(=O)N(Cc1nc(-c2ccccc2)no1)C(C)C,–,–,–,–,–
O=C(CCCc1c[nH]c2ccccc12)NCc1cccs1,–,–,90,–,–
Cc1csc(NC(=O)CSc2nc(=O)n(CCN(C)C)c3c2CCCC3)n1,–,–,98,–,–
Cc1nc2ccc(CN(C)c3ccc(C(=O)N[C@@H](CCC(=O)O)C(=O)O)s3)cc2c(=O)[nH]1,75,–,–,·,–
COc1cc2cnc(-c3ccccc3)c(-c3cccc(C(F)(F)F)c3)c2cc1OC,128,–,–,·,–
COC(=O)c1ccccc1NC(=S)NC(=O)c1ccc2c(c1)OCO2,–,·,98,–,·
N#Cc1ccc(/C=C/C(=O)c2ccccc2)cc1,–,–,?,–,–
